In PubChem BioAssay (Tox21):
Inconclusive results are not listed. The source made the active and inactive calls. Unless noted, the call rests on the fitted dose curve.

What was measured:
[1] = Nuclear factor erythroid 2-related factor 2/antioxidant responsive element (Nrf2/ARE) small molecule agonists: qHTS cell viability counter screen in human keratinocytes (AID 1919968; active means well fitted curve in the direction sought with a large enough effect in the repeat runs; an effect the other way counts as inactive or inconclusive; further: nearly all actives have a fitted effect of over 55% in size)
How it was run: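 HaCaT ARE reporter line, 1,500 cells/well; 5 h settle, 37 C/5% CO2; cpd in DMSO pinned; 23 h exposure; CellTiter-Fluor, 1 h; fluorescence.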

[2] = Nuclear factor erythroid 2-related factor 2/antioxidant responsive element (Nrf2/ARE) small molecule agonists: luciferase reporter gene qHTS assay in human keratinocytes (AID 1919969); further: nearly all actives have a fitted effect of over 35% in size; further: potency means the concentration at half of the fitted maximal effect
[3] = biological target: Gonadotropin-releasing hormone receptor (Homo sapiens) (UniProt P30968); test: Human gonadotropin-releasing hormone receptor (GnRHR) small molecule agonists, calcium flux assay in GnRHR-HEK293 cells (AID 1920063); further: nearly all actives have a fitted effect of over 35% in size
How it was run: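 GnRHR-HEK293, 1500 cells/well, 18 h 37 C/5% CO2; Ca dye 1 h 37 C; cpd pinned (DMSO), agonist mode; kinetic FL 480/540, 3 min, 1 s reads; 15 conc, n=3.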

[4] = biological target: KiSS-1 receptor (Homo sapiens) (UniProt Q969F8); test: Human kisspeptin (KISS1R) small molecule agonists, calcium flux assay in KISS1R-HEK293 cells (AID 1920064; active means well fitted curve in the direction sought with a large enough effect in the repeat runs; an effect the other way counts as inactive or inconclusive)
How it was run: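 Stable human KISS1R HEK293 line; 18 h plating, 37 C/5% CO2; calcium dye 1 h 37 C; compound pin transfer; kinetic fluorescence Ex/Em 480/540, 3 min.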

[5] = G protein-coupled receptor (GPCR) small molecule agonists, calcium flux assay: HEK293 wild type cell line counter screen (AID 1920065)
How it was run: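 Kinetic fluorescence at Ex/Em 480/540, recorded every second over 3 min, served as the read-out after compound addition. Each compound was tested at 15 concentrations in triplicate on cells pre-loaded with calcium dye for 1 h.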

[6] = p53 small molecule agonists, cell-based qHTS assay with human liver microsomes (AID 1963577);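 further: p53 response element beta-lactamase reporter cells with liver microsomes plus NADPH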
How it was run: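 Metabolically competent format: test substances, human liver microsomes and NADPH (both 0.5 mg/mL final) incubated with p53RE-bla cells 16 h at 37 C. Beta-lactamase reporter signal then quantified by fluorescence.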

[7] = p53 small molecule agonists, cell-based qHTS assay with rat liver microsomes (AID 1963578)
How it was run: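 Each plate received p53RE-bla cells, then compound, then rat liver microsomes and NADPH (both 0.5 mg/mL final). Plates were held 16 h at 37 C, and beta-lactamase activity was detected with LiveBLAzer over 2 h.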

[8] = p53 small molecule agonists, cell-based qHTS assay with rat liver microsomes: qHTS cell viability counter screen (AID 1963580); further: nearly all actives have a fitted effect of over 45% in size
How it was run: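 Viability is assessed in parallel with the p53 reporter read: HCT-116 p53RE-bla cells receive compounds plus rat microsomes and NADPH (0.5 mg/mL final apiece), incubate 16 h at 37 C, and then CellTiter-Glo luminescence is recorded.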

[9] = p53 small molecule agonists, cell-based qHTS assay: qHTS cell viability counter screen (AID 1963581); further: nearly all actives have a fitted effect of over 45% in size
How it was run: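 HCT-116 p53RE-bla cells, 4,000/well, plated 5 h before compound pin transfer; 16 h at 37 C; bla substrate 2 h RT; then CellTiter-Glo, 30 min RT, luminescence.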

[10] = p53 small molecule agonists, cell-based qHTS assay (AID 1963582; active means well fitted activation curve with a large enough effect in the signal ratio in the repeat runs, not every such curve was filed as active; the % refers to the signal ratio; further: potency means the concentration at half of the fitted maximal effect)
How it was run: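 Reporter line: p53RE-bla. Pre-incubation 5 h, 37 C, 5% CO2; compound (DMSO, pin tool) 16 h, 37 C; B/G FRET substrate 2 h RT; fluorescence intensity read.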

[11] = biological target: 5-hydroxytryptamine receptor 2A (Homo sapiens) (UniProt P28223); test: 5-hydroxytryptamine receptor 2A (HTR2A) small molecule antagonists, cell-based qHTS assay (AID 1963586); further: nearly all actives have a fitted effect of over 45% in size
How it was run: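 Antagonist-mode intracellular calcium assay: DOI (4 nM) added after 5 min compound pre-incubation at room temperature to dye-loaded HTR2A-CHO cells. Fluorescence followed for 3 min, sampled every second.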

[12] = biological target: 5-hydroxytryptamine receptor 2A (Homo sapiens) (UniProt P28223); test: 5-hydroxytryptamine receptor 2A (HTR2A) small molecule agonists, cell-based qHTS assay (AID 1963587); further: nearly all actives have a fitted effect of over 30% in size
How it was run: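 CHO cells stably expressing human HTR2A, plated 18 h, loaded with calcium dye 1 h at 37 C. Agonist mode: compounds added and intracellular calcium fluorescence recorded kinetically for 2 min at 1 sec intervals.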

[13] = biological target: Muscarinic acetylcholine receptor M1 (Homo sapiens) (UniProt P11229); test: Cholinergic receptor muscarinic 1 (CHRM1) small molecule antagonists, cell-based qHTS assay (AID 1963588); further: nearly all actives have a fitted effect of over 40% in size; further: potency means the concentration at half of the fitted maximal effect
How it was run: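 CHRM1-CHO calcium-flux assay, antagonist mode. Cells were seeded 18 h, dye-loaded 1 h at 37 C and given compound for 5 min at RT, then acetylcholine was added at 50nM. FDSS fluorescence was read 3 min; 15 concentrations, three runs.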

[14] = cAMP Responsive Elements (CRE) small molecule antagonists, cell-based qHTS assay (AID 1963591; active means well fitted inhibition curve with a large enough effect in the signal ratio in the repeat runs, not every such curve was filed as active; the % refers to the signal ratio; further: potency means the concentration at half of the fitted maximal effect)
How it was run: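 Beta-lactamase reporter read by FRET substrate (LiveBLAzer B/G) after 2 h at room temperature. CRE-bla HEK293T cells had received compound plus 0.25 uM (final) NKH477 for 3 h at 37 °C.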

[15] = biological target: Beta-2 adrenergic receptor (Homo sapiens) (UniProt P07550); test: Adrenergic beta2 receptor (ADRB2) small molecule antagonists, cell-based qHTS assay (AID 1963592); further: nearly all actives have a fitted effect of over 50% in size; further: potency means the concentration at half of the fitted maximal effect; on activity change, negative = inhibition: series mostly up to about 92 µM
How it was run: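 Cells (CHO, stable ADRB2 overexpression) incubated 18-20hr at 37C; compounds added from DMSO; agonist mix (1nM isoproterenol, 100uM IBMX, 25uM Ro-20-1724) added; 0.5hr RT; d2-cAMP and anti-cAMP-cryptate added; 1hr RT; 665/615 nm read.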

[16] = biological target: Beta-2 adrenergic receptor (Homo sapiens) (UniProt P07550); test: Adrenergic beta2 receptor (ADRB2) small molecule agonists, cell-based qHTS assay (AID 1963593);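 further: CHO cells stably overexpressing human ADRB2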
How it was run: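 CHO cells stably over-expressing ADRB2 were plated overnight at 37C, then dosed with compounds plus a stimulation mix containing 100uM IBMX and 25uM Ro-20-1724 for 0.5hr at room temperature. cAMP was measured by HTRF competition, 1hr.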

[17] = biological target: D(2) dopamine receptor (Homo sapiens) (UniProt P14416); test: Dopamine D2 receptor (DRD2) small molecule agonists, cell-based qHTS assay (AID 1963594); further: nearly all actives have a fitted effect of over 35% in size; further: potency means the concentration at half of the fitted maximal effect
How it was run: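 HEK293 cells stably expressing human DRD2, pre-treated with PDE inhibitor Ro20-1724 (0.1 mM final) and compound 10 min at room temperature, then stimulated with NKH477 (200nM […]) for 30 min. cAMP read by HTRF (665/620 nm).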

[18] = biological target: D(2) dopamine receptor (Homo sapiens) (UniProt P14416); test: Dopamine D2 receptor (DRD2) small molecule antagonists, cell-based qHTS assay (AID 1963595; active means well fitted inhibition curve with a large enough effect in the signal ratio in the repeat runs, with a control signal flat; the % refers to the signal ratio)
How it was run: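 Cells were plated and grown for 24 h at 37 °C. Ro20-1724 (0.1 mM final) went in first, then compound for 10 min. NKH477 (200 nM) with quinpirole (12 nM) followed for 30 min at RT, then HTRF detection reagents for 1 h.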

[19] = biological target: Muscarinic acetylcholine receptor M1 (Homo sapiens) (UniProt P11229); test: Cholinergic receptor muscarinic 1 (CHRM1) small molecule agonists, cell-based qHTS assay (AID 1963589); further: nearly all actives have a fitted effect of over 35% in size
How it was run: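 Human M1 in stable CHO line; 18 h plating, 1 h dye load 37 C; cpd added (agonist mode); Ca2+ fluorescence kinetic read, 1 s intervals; 15 conc, 3 runs.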

[20] = cAMP Responsive Elements (CRE) small molecule agonists, cell-based qHTS assay (AID 1963590)
How it was run: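 HEK 293T CRE-bla, 2,000 cells/well, 18 h preincubation 37 C/5% CO2; cpds (DMSO) pinned, 3 h; LiveBLAzer B/G FRET substrate, 2 h RT.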
On the % scale 0 is the no-effect control and ±100 the full control effect.

Sequence of Gonadotropin-releasing hormone receptor (Homo sapiens) (P30968 whole entry, looked up): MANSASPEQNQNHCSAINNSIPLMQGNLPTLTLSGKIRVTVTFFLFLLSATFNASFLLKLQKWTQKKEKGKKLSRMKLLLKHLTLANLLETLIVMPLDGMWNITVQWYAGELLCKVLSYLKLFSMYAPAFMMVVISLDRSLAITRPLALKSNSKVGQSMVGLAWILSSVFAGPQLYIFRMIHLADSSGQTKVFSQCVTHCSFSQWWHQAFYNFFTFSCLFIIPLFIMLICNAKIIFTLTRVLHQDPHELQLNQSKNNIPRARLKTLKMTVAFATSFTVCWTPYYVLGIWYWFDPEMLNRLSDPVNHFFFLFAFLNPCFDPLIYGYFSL
Sequence of 5-hydroxytryptamine receptor 2A (Homo sapiens) (P28223 whole entry, looked up): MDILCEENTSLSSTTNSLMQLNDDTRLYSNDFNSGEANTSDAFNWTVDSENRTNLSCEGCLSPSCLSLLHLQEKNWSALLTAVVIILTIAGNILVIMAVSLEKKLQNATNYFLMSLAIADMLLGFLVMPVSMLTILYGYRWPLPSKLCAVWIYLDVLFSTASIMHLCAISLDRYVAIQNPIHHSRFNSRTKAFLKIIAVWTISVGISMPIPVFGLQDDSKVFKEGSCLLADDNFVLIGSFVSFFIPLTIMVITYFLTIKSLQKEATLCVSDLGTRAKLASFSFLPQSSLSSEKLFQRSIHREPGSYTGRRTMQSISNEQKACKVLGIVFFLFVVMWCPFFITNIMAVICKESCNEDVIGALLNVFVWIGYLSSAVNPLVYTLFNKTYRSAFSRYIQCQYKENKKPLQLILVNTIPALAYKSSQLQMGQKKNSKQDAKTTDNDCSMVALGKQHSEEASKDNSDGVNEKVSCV
Sequence of D(2) dopamine receptor (Homo sapiens) (P14416 whole entry, looked up): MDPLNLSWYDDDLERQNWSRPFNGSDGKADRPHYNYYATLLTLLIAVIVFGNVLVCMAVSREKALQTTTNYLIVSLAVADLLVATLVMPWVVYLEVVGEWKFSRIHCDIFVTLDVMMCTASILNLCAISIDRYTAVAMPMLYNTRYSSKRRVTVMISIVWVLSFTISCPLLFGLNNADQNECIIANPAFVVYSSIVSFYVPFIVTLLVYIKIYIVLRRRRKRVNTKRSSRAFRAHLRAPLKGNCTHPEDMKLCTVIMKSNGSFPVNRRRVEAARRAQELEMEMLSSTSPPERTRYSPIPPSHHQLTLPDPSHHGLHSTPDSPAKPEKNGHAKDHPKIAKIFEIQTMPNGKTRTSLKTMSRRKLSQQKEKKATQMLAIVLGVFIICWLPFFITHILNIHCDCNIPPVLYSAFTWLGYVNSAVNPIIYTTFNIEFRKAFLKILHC
Sequence of KiSS-1 receptor (Homo sapiens) (Q969F8 whole entry, looked up): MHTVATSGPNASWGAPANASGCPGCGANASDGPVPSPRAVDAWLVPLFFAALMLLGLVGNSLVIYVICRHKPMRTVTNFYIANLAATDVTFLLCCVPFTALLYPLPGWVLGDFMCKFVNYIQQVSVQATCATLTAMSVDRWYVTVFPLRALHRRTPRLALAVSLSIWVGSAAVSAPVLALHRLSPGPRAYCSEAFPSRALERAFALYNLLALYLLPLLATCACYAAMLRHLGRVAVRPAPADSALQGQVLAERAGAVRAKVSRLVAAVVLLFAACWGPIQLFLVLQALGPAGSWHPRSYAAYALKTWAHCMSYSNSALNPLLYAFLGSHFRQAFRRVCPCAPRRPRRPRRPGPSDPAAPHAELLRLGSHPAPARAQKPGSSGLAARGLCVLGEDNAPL
Sequence of Beta-2 adrenergic receptor (Homo sapiens) (P07550 whole entry, looked up): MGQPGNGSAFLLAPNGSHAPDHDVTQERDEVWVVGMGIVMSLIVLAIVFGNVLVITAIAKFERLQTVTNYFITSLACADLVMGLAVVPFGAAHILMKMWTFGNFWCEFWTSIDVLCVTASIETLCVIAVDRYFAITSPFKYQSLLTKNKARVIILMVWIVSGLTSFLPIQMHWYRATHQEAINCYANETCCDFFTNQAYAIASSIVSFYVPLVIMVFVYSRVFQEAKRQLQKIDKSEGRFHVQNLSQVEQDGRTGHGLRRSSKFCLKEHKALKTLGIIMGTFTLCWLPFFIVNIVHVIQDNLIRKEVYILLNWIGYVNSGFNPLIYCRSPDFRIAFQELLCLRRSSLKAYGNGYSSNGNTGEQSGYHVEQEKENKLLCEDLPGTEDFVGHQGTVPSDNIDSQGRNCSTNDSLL
Sequence of Muscarinic acetylcholine receptor M1 (Homo sapiens) (P11229 whole entry, looked up): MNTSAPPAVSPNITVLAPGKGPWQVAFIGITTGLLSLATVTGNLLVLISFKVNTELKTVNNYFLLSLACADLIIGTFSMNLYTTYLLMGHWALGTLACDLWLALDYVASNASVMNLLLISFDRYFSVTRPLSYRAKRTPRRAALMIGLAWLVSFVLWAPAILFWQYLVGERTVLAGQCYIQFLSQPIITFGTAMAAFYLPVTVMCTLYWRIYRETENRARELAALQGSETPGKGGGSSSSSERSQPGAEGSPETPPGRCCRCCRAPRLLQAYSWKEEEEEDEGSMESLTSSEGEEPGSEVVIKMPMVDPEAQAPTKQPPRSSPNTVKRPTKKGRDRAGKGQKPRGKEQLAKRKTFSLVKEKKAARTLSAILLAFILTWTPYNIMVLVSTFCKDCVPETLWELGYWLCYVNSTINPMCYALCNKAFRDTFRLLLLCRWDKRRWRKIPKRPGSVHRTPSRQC

O=C(O)c1cccc(Cl)n1
inactive: Potency [1] | Potency [3] | outcome [4] | outcome [5] | Potency [6] | Potency [7] | Potency [8] | Potency [9] | Potency [10] | Potency [11] | Potency [12] | Potency [13] | Potency [14] | Potency [15] | Potency [16] | Potency [17] | Potency [18]
active: Potency [2] 68.6 µM

COC(=O)C1=C(C)NC(C)=C(C(=O)OC(C)(C)CN(C)CCC(c2ccccc2)c2ccccc2)C1c1cccc([N+](=O)[O-])c1 (centres undefined)
active: Potency [13] 6.5 µM
inactive: Potency [1] | Potency [2] | Potency [3] | outcome [4] | outcome [5] | Potency [6] | Potency [7] | Potency [8] | Potency [9] | Potency [10] | Potency [11] | Potency [12] | Potency [19] | Potency [15] | Potency [17] | Potency [18]

O=c1c(O)c(O)c1=O
inactive: Potency [1] | Potency [2] | Potency [3] | outcome [4] | outcome [5] | Potency [6] | Potency [7] | Potency [8] | Potency [9] | Potency [10] | Potency [11] | Potency [12] | Potency [19] | Potency [14] | Potency [15] | Potency [17] | Potency [18]

CC(=O)OC[C@H]1O[C@@H](n2ncc(=O)[nH]c2=O)[C@H](OC(C)=O)[C@@H]1OC(C)=O
active: Potency [10] 0.5 µM
inactive: Potency [1] | Potency [2] | Potency [3] | outcome [4] | outcome [5] | Potency [6] | Potency [7] | Potency [8] | Potency [9] | Potency [20] | Potency [14] | Potency [15] | Potency [16] | Potency [17] | Potency [18]

C[C@@H]1CC[C@@]2(OC1)O[C@H]1C[C@H]3[C@@H]4CC[C@H]5C[C@@H](O)CC[C@]5(C)[C@H]4CC(=O)[C@]3(C)[C@H]1[C@@H]2C
inactive: activity change, negative = cytotoxicity [1] -14.4% [at 8.39 µM] | activity, positive = activation [2] -0.515% [at 8.39 µM] | activity change [3] -0.98% [at 5.22 µM, active compounds read high] | activation [4] 0.0336% [at 6.97 µM] | activation [5] 1.09% [at 5.23 µM] | activation [6] 1.05% [at 5.99 µM] | activation [7] 0.138% [at 5.99 µM] | activity change, negative = cytotoxicity [8] 5.02% [at 5.99 µM] | activity change, negative = cytotoxicity [9] -10.7% [at 5.99 µM] | activation [10] -0.0756% [at 5.99 µM] | activity, negative = inhibition [11] 89.9% [at 5.62 µM] | activity, negative = inhibition [13] 4.81% [at 5.58 µM] | activation [19] 0.4% [at 6.97 µM] | activation [20] -0.0414% [at 8.39 µM] | activity change, negative = inhibition [14] 0.931% [at 8.39 µM] | activation [16] 3.94% [at 8.39 µM] | activation [17] -11.7% [at 8.39 µM] | activity change, negative = inhibition [18] -1.11% [at 8.38 µM]

O=C(CCCCCCCCC#CI)Oc1ccccc1
inactive: Potency [1] | Potency [2] | Potency [3] | outcome [4] | outcome [5] | Potency [6] | Potency [7] | Potency [8] | Potency [9] | Potency [10] | Potency [11] | Potency [13] | Potency [19] | Potency [14] | Potency [16] | Potency [17] | Potency [18]

O=C(Nc1ccccc1)Nc1ccccc1
inactive: Potency [1] | Potency [2] | Potency [3] | outcome [4] | outcome [5] | Potency [6] | Potency [7] | Potency [8] | Potency [9] | Potency [10] | Potency [11] | Potency [12] | Potency [13] | Potency [19] | Potency [17] | Potency [18]
active: Potency [15] 68.9 µM

CO[Si](CCCS)(OC)OC
inactive: Potency [1] | Potency [2] | Potency [3] | outcome [4] | outcome [5] | Potency [6] | Potency [7] | Potency [8] | Potency [9] | Potency [10] | Potency [11] | Potency [13] | Potency [19] | Potency [20] | Potency [14] | Potency [15] | Potency [17] | Potency [18]

O=C1c2ccccc2S(=O)(=O)N1CCCCN1CCN(c2ncccn2)CC1
active: Potency [17] 2.76 µM
inactive: Potency [1] | Potency [2] | Potency [3] | outcome [4] | outcome [5] | Potency [6] | Potency [7] | Potency [8] | Potency [9] | Potency [10] | Potency [12] | Potency [13] | Potency [19] | Potency [20] | Potency [14] | Potency [15] | Potency [16] | Potency [18]

C1=C\CC/C=C\CC/1
inactive: Potency [1] | Potency [2] | Potency [3] | outcome [4] | outcome [5] | Potency [6] | Potency [7] | Potency [8] | Potency [9] | Potency [10] | Potency [12] | Potency [13] | Potency [19] | Potency [20] | Potency [14] | Potency [16] | Potency [17] | Potency [18]

CCCCCCC(CCCCCCCCCCC(=O)OCC(COC(C)=O)OC(C)=O)OC(C)=O (centres undefined)
inactive: Potency [1] | Potency [2] | Potency [3] | outcome [4] | outcome [5] | Potency [6] | Potency [7] | Potency [8] | Potency [9] | Potency [10] | Potency [11] | Potency [12] | Potency [13] | Potency [20] | Potency [14] | Potency [15] | Potency [16] | Potency [17] | Potency [18]

C[C@]1(Cn2ccnn2)[C@H](C(=O)O)N2C(=O)C[C@H]2S1(=O)=O
active: Potency [14] 1.88 µM
inactive: Potency [1] | Potency [2] | Potency [3] | outcome [4] | outcome [5] | Potency [6] | Potency [7] | Potency [8] | Potency [9] | Potency [10] | Potency [20] | Potency [15] | Potency [16] | Potency [17]

CNS(=O)(=O)Cc1ccc2[nH]cc(CCN(C)C)c2c1
inactive: Potency [1] | Potency [2] | Potency [3] | outcome [4] | outcome [5] | Potency [6] | Potency [7] | Potency [8] | Potency [9] | Potency [10] | Potency [20] | Potency [14] | Potency [15] | Potency [17] | Potency [18]
